{
  "source": "PubChem BioAssay (NCATS)",
  "note": "Unmarked numbers belong to inactive results. The call rests on the fitted dose curve; in most records, active means well fitted curve in the direction sought with a large enough effect; inconclusive means small, poorly fitted or top-dose-only effect, or another doubt; inactive means no such curve, though single readings can be large or run the other way.",
  "data": [
    {"experiment": "Cellular Toxicity (caspase-3) HUV-EC-C (AID 656)", "settings": "HUV-EC-C cells, caspase-3 activation (apoptosis), vehicle = 0, 100 µM tamoxifen = 100%; series mostly up to 92.2 µM; caspase-3 activation: at the top concentration", "from_the_text": "NIH Chemical Genomics Center [NCGC]\nNIH Molecular Libraries Screening Centers Network [MLSCN]\nNational Institutes of Environmental Health Sciences [NIEHS]\nNational Toxicology Program [NTP]\nWe have developed a 1536-well cell-based assay for quantitative high throughput screening (qHTS) against a number of cell lines to determine in vitro caspase 3/7 of small molecules. This particular assay uses the HUV-EC-C cell line which is derived from normal human vascular endothelial cells.\nNCGC Assay Protocol Summary:\nThe Caspase-Glo 3/7 assay (Promega) is a homogeneous method to measure caspase-3 and caspase-7 activities in cultured cells. The quantitation of caspase 3/7 activity is based on the cleavage of a peptide-aminoluciferin substrate. After caspase cleaves the substrate the free aminoluciferin is liberated and serves as the substrate of luciferase, which generates the light. The luminescent signal is proportional to amount of caspase 3/7 activity present.\nUsing the Caspase-Glo 3/7 assay, the amount of caspase 3/7 activity was measured in the HUV-EC-C cell line with complete culture medium following compound treatment for 16 hours. The assay was performed in opaque white 1536-well plates. In the screen, tamoxifen and doxorubicin were used as positive controls. Library compounds were measured for their ability to cause the activation of caspase 3/7 in the cell line, as reflected by an increase in luminescence signal, in a concentration-dependent manner. Data were normalized to the controls for basal activity (DMSO only) and 100% stimulation (100 uM tamoxifen). AC50 values were determined from concentration-response data modeled with the standard Hill equation.\nqHTS protocol for caspase 3/7 assay in HUV-EC-C cell line\n[Step] [Parameter] [Value] [Description]\n1. Reagent; 5 uL; 1000 HUV-EC-C cells/well\n2. Time; 5 hr; 37 °C incubation\n4. Controls; 23 nL; Tamoxifen 0.23 uM to 100 uM & doxorubicin 7.0 pM to 100 uM\n5. Time; 16 hr; 37 °C incubation\n6. Reagent; 5 uL; Caspase-Glo 3/7 reagent\n7. Time; 20 min; Room Temperature\n8. Detection; Luminescence; Viewlux plate reader\nKeywords: caspase 3/7, apoptosis, HUV-EC-C cell line, luminescence, NTPHTS, NTPHTS_NCGC, NIEHS, EPA, DSSTox, MLSMR, MLSCN, NIH Roadmap, qHTS, NCGC", "units": {"caspase-3 activation": "%"}, "values": [
      {"compound": "Cc1cccc(C)c1O", "caspase-3 activation": 0.252},
      {"compound": "CCCCCCC(=O)O", "caspase-3 activation": -6.35},
      {"compound": "COC(=O)CCC(=O)OC", "caspase-3 activation": 0.249},
      {"compound": "C[C@@H]1CC2(OC[C@]3(C)O[C@H]23)O[C@H]2C[C@@]3(C)[C@@H]4CC[C@H]5C(C)(C)C(O[C@@H]6OC[C@@H](O)[C@H](O)[C@H]6O)CC[C@@]56C[C@@]46CC[C@]3(C)[C@@H]12", "note": "(stereo not given in full)", "caspase-3 activation": -4.09},
      {"compound": "CC(=O)CCc1ccccc1", "caspase-3 activation": -1.42},
      {"compound": "Nc1nc(CC(=O)O)cs1", "caspase-3 activation": 0.843},
      {"compound": "CCC(C)(C)C", "caspase-3 activation": -1.31},
      {"compound": "CNC(=O)c1ccccc1", "caspase-3 activation": 5.75},
      {"compound": "CN(C)CCCCl", "caspase-3 activation": -2.3},
      {"compound": "S=C([S-])NCCNC(=S)[S-].[Zn+2]", "caspase-3 activation": 2.43},
      {"compound": "OC/C(Br)=C(\\Br)CO", "caspase-3 activation": -1.25},
      {"compound": "Cc1cc(C2(c3cc(C)c(O)cc3C)OS(=O)(=O)c3ccccc32)c(C)cc1O", "caspase-3 activation": -3.72},
      {"compound": "O=C(Cl)c1c(Cl)cccc1Cl", "caspase-3 activation": -1.69},
      {"compound": "Cc1cccc(C(=O)O)c1[N+](=O)[O-]", "caspase-3 activation": 7.7},
      {"compound": "CCCOCC(C)O", "note": "(stereo not given)", "caspase-3 activation": 6.55},
      {"compound": "Cc1cccc(C)c1", "caspase-3 activation": 1.39},
      {"compound": "BrC(Br)C(Br)Br", "caspase-3 activation": 3.26},
      {"compound": "Cc1ccc(C)c(N)c1", "caspase-3 activation": 2.87},
      {"compound": "Cc1ccc(CO)cc1", "caspase-3 activation": 9.21},
      {"compound": "Nc1cc(Cl)c([N+](=O)[O-])cc1O", "caspase-3 activation": -3.44},
      {"compound": "CCCCC(=O)N(C)C", "caspase-3 activation": 7.48},
      {"compound": "O=C(Cl)c1ccccc1[N+](=O)[O-]", "caspase-3 activation": -1.95},
      {"compound": "Cc1cc(C(=O)O)ccc1[N+](=O)[O-]", "caspase-3 activation": -3.61},
      {"compound": "Cc1cc(C)cc([N+](=O)[O-])c1", "caspase-3 activation": -2.35},
      {"compound": "C=C(C)C(=O)OCCCCCCCCCC", "caspase-3 activation": 2.4},
      {"compound": "Cc1cccc2sc(N)nc12", "caspase-3 activation": -4.31},
      {"compound": "CC(C)Cc1nccs1", "caspase-3 activation": 3.68},
      {"compound": "NC(=O)c1ccccc1[N+](=O)[O-]", "caspase-3 activation": -2.58},
      {"compound": "C=CCCCCCC", "caspase-3 activation": 1.1},
      {"compound": "O=C(O)c1cccc([N+](=O)[O-])c1", "caspase-3 activation": 1.06},
      {"compound": "C/C=C1\\CC2C=CC1C2", "note": "(stereo not given)", "caspase-3 activation": -4.27},
      {"compound": "C1CCOC1", "caspase-3 activation": -3.78},
      {"compound": "c1ccsc1", "caspase-3 activation": -1.41},
      {"compound": "ON=C1CCCCC1", "caspase-3 activation": 0.906},
      {"compound": "C=CCOC(=O)CCCCCCCC", "caspase-3 activation": -0.814},
      {"compound": "Clc1ccc(Cl)c(Cl)c1Cl", "caspase-3 activation": 1.61},
      {"compound": "CCCCC(C=O)CC", "note": "(stereo not given)", "caspase-3 activation": -1.33},
      {"compound": "Cc1ccc2oc(=O)ccc2c1", "caspase-3 activation": 1.11},
      {"compound": "CCC(=O)/C=C/C1C(C)=CCCC1(C)C", "note": "(stereo not given)", "caspase-3 activation": -3.38},
      {"compound": "CCNS(=O)(=O)c1ccc(C)cc1", "caspase-3 activation": -0.795}
    ]}
  ]
}
